Assay in all cases: DAPPL (digital affinity profiling via proximity ligation, sequencing); 10 mM Tris-HCl pH 7.5, 50 mM NaCl, 1 mM DTT, 4% glycerol, room temperature, 30 min; GST-TFs on glutathione beads, 16-mer random dsDNA library, 0.1% formaldehyde crosslink after washing; high values mean tight binding
Holding throughout (settings): protein: recombinant; tags: N-terminal GST; dsDNA, one strand shown

One assay has as its target T1, ERF (Homo sapiens, UniProt P50548 1-548).
T1 sequence: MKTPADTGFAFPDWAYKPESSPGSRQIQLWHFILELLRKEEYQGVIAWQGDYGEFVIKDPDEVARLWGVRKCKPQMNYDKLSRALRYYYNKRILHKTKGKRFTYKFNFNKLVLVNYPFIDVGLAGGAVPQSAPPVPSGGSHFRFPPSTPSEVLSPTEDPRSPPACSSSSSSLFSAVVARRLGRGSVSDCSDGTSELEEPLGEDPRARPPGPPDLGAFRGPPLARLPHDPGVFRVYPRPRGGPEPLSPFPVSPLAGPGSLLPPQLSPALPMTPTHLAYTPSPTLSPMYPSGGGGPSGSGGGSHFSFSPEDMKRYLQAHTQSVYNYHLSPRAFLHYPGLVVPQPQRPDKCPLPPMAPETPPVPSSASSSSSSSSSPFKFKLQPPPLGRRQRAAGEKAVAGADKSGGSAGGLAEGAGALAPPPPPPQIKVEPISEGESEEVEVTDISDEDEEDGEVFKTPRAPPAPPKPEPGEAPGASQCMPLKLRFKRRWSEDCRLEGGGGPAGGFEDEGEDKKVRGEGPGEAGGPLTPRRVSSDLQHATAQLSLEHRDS
In outline:
(§1)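 Yeast served to express human transcription factors as GST fusions, which were then captured on glutathione beads and labelled with DNA barcodes. Pooled with a tag-only sample, they were incubated with 200 nmole of a 16-mer random double-stranded DNA library for 30 min at room temperature in Tris/NaCl/DTT/glycerol buffer, washed, crosslinked with 0.1% formaldehyde, ligated by proximity, amplified by PCR and sequenced. Dividing each hexamer's read frequency for a factor by its frequency for the tag-only sample gives the binding signal.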

A further assay deals with T2, ETV3L (Homo sapiens, UniProt Q6ZN32 1-361).
T2 sequence: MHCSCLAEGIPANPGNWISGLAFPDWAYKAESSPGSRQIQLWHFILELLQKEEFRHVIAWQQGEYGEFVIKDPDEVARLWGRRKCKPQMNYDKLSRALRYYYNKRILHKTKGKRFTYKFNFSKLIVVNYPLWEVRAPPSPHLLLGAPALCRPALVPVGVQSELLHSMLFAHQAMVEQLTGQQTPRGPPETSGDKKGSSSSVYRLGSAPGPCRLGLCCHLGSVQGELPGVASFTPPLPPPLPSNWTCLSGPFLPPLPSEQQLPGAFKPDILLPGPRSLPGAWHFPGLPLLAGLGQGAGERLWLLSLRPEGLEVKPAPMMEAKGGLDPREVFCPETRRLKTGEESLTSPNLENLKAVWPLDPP
In outline:
as §1

The target of another assay is T3, ETS2 (Homo sapiens, UniProt P15036 1-469).
T3 sequence: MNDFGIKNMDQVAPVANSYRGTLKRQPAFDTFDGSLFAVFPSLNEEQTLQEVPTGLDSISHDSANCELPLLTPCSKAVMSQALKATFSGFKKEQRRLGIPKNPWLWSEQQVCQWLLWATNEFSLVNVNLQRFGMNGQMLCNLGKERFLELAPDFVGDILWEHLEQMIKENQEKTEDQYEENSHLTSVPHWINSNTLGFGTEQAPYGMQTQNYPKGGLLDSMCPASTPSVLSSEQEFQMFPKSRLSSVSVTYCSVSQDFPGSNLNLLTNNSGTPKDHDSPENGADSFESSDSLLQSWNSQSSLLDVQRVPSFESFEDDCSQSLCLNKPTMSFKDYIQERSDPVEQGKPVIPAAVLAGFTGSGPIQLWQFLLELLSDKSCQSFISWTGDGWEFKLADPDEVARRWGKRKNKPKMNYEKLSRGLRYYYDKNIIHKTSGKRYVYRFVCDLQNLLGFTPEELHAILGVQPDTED
In outline:
as §1

Another assay concerns the target T4, SPDEF (Homo sapiens, UniProt O95238 1-335).
T4 sequence: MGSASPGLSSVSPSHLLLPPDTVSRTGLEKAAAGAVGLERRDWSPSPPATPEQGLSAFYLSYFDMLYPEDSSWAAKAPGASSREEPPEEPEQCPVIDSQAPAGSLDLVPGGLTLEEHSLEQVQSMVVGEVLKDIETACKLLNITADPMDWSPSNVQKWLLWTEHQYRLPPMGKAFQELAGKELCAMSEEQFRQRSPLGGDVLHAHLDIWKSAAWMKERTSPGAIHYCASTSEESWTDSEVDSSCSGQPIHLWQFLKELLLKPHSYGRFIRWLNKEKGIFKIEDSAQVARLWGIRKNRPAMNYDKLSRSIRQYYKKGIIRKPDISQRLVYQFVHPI
In outline: as §1

In another assay the target is T5, ETV7 (Homo sapiens, UniProt Q9Y603 1-341).
T5 sequence: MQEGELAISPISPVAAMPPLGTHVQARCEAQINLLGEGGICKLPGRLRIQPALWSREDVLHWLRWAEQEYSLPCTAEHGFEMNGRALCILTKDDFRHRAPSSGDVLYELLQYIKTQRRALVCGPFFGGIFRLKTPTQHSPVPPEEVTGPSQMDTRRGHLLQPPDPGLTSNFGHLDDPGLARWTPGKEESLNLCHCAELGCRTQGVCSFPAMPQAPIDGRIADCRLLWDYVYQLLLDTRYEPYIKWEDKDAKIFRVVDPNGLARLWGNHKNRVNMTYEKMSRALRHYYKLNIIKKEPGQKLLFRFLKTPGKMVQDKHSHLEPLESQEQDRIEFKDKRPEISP
A digest of the protocol: as §1

For the next assay, the target named is T6, ELF5 (Homo sapiens, UniProt Q9UKW6-2 1-255).
T6 sequence: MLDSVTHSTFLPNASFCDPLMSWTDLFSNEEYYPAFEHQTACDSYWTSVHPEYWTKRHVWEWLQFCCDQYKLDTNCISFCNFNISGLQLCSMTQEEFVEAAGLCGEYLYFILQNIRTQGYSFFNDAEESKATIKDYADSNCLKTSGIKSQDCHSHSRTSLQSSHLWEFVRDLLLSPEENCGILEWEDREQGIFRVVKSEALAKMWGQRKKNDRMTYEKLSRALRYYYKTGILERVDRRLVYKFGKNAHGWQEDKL
In outline:
as §1

A further assay addresses T7, ETV3 (Homo sapiens, UniProt P41162-2 1-143).
T7 sequence: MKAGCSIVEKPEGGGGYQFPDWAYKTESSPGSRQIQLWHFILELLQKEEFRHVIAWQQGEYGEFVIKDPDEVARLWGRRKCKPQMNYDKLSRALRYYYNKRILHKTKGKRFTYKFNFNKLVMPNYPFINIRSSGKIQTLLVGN
A digest of the protocol: as §1

Another assay addresses ETV6 (Homo sapiens, UniProt P41212 1-452). In outline:
as §1

Experimental findings from PMC7862700, “An all-to-all approach to the identification of sequence-specific readers for epigenetic DNA modifications on cytosine” are described below.

Sequence of ETV6 (P41212 whole entry): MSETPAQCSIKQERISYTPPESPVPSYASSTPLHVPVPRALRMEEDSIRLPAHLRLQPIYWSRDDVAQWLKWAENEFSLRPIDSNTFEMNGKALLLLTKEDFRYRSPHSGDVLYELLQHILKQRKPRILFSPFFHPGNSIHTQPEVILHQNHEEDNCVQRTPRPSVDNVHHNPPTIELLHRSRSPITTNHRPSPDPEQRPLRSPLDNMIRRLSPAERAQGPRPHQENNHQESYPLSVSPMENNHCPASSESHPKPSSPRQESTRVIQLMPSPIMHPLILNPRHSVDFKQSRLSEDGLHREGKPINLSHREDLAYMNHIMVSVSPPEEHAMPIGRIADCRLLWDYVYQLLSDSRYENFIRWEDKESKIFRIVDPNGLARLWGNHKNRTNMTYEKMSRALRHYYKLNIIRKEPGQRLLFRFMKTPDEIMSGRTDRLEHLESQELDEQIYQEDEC

As to TATTGC, the binding signal in the assay with ERF was 1.31 fold enrichment (6-mer frequency, TF over GST control); with ETV3L, 1.4 fold enrichment (6-mer frequency, TF over GST control); with ETS2, 1.36 fold enrichment (6-mer frequency, TF over GST control); in the assay with SPDEF, 1.31 fold enrichment (6-mer frequency, TF over GST control); in the assay with ETV7 it was 1.36 fold enrichment (6-mer frequency, TF over GST control); with ELF5 it was 1.27 fold enrichment (6-mer frequency, TF over GST control). For the same sequence, the binding signal in the assay with ETV3 was 1.41 fold enrichment (6-mer frequency, TF over GST control); in the assay with ETV6 it was 1.38 fold enrichment (6-mer frequency, TF over GST control).

Turning to ATCTGA, the binding signal with ERF is 1.2 fold enrichment (6-mer frequency, TF over GST control); with ETV3L, 1.19 fold enrichment (6-mer frequency, TF over GST control); with ETS2, 1.17 fold enrichment (6-mer frequency, TF over GST control); with SPDEF, 1.1 fold enrichment (6-mer frequency, TF over GST control); with ETV7, 1.04 fold enrichment (6-mer frequency, TF over GST control); with ELF5, 1.08 fold enrichment (6-mer frequency, TF over GST control). Besides, the binding signal in the assay with ETV3 was 1.06 fold enrichment (6-mer frequency, TF over GST control); with ETV6, 1.13 fold enrichment (6-mer frequency, TF over GST control).

Consider ATATGA, for which the binding signal with ERF is 1.13 fold enrichment (6-mer frequency, TF over GST control); with ETV3L it was 1.14 fold enrichment (6-mer frequency, TF over GST control); with ETS2 it was 1.09 fold enrichment (6-mer frequency, TF over GST control); with SPDEF it was 1.05 fold enrichment (6-mer frequency, TF over GST control); with ETV7 it was 1.12 fold enrichment (6-mer frequency, TF over GST control); in the assay with ELF5, 1.1 fold enrichment (6-mer frequency, TF over GST control). For the same sequence, the binding signal with ETV3 was 1.08 fold enrichment (6-mer frequency, TF over GST control); with ETV6 it was 1.06 fold enrichment (6-mer frequency, TF over GST control).

In the case of CTGACG, the binding signal in the assay with ERF is 1.17 fold enrichment (6-mer frequency, TF over GST control); with ETV3L, 1.03 fold enrichment (6-mer frequency, TF over GST control); with ETS2, 1.2 fold enrichment (6-mer frequency, TF over GST control); in the assay with SPDEF it was 1 fold enrichment (6-mer frequency, TF over GST control); in the assay with ETV7, 1.07 fold enrichment (6-mer frequency, TF over GST control); with ELF5 it was 1.09 fold enrichment (6-mer frequency, TF over GST control). In addition, the binding signal was 1.06 fold enrichment (6-mer frequency, TF over GST control) in the assay with ETV3 and 1.16 fold enrichment (6-mer frequency, TF over GST control) in the assay with ETV6.

With CTGGGT, the binding signal was 1.07 fold enrichment (6-mer frequency, TF over GST control) with ERF; 1.18 fold enrichment (6-mer frequency, TF over GST control) in the assay with ETV3L; 1.09 fold enrichment (6-mer frequency, TF over GST control) with ETS2; 1.08 fold enrichment (6-mer frequency, TF over GST control) in the assay with SPDEF; 1.1 fold enrichment (6-mer frequency, TF over GST control) in the assay with ETV7; 1.07 fold enrichment (6-mer frequency, TF over GST control) in the assay with ELF5. The binding signal was 1.07 fold enrichment (6-mer frequency, TF over GST control) in the assay with ETV3 and 1.09 fold enrichment (6-mer frequency, TF over GST control) in the assay with ETV6.

With ATCATA, the binding signal in the assay with ERF was 1.12 fold enrichment (6-mer frequency, TF over GST control); with ETV3L, 1.12 fold enrichment (6-mer frequency, TF over GST control); in the assay with ETS2, 1.03 fold enrichment (6-mer frequency, TF over GST control); with SPDEF, 1.03 fold enrichment (6-mer frequency, TF over GST control); with ETV7 it was 1.1 fold enrichment (6-mer frequency, TF over GST control); with ELF5, 1.11 fold enrichment (6-mer frequency, TF over GST control). The binding signal in the assay with ETV3 is 1.09 fold enrichment (6-mer frequency, TF over GST control); in the assay with ETV6, 1.1 fold enrichment (6-mer frequency, TF over GST control).

For the sequence ACCTCA, the binding signal was 1.23 fold enrichment (6-mer frequency, TF over GST control) with ERF; 1.29 fold enrichment (6-mer frequency, TF over GST control) with ETV3L; 1.21 fold enrichment (6-mer frequency, TF over GST control) with ETS2; 1.09 fold enrichment (6-mer frequency, TF over GST control) in the assay with SPDEF; 1.04 fold enrichment (6-mer frequency, TF over GST control) with ETV7; 1.11 fold enrichment (6-mer frequency, TF over GST control) with ELF5. Also, the binding signal was 1.18 fold enrichment (6-mer frequency, TF over GST control) with ETV3 and 1.17 fold enrichment (6-mer frequency, TF over GST control) with ETV6.

On to GTACAC, for which the binding signal with ERF is 1.15 fold enrichment (6-mer frequency, TF over GST control); with ETV3L, 1.16 fold enrichment (6-mer frequency, TF over GST control); with ETS2, 1.18 fold enrichment (6-mer frequency, TF over GST control); with SPDEF it was 1.2 fold enrichment (6-mer frequency, TF over GST control); in the assay with ETV7, 1.24 fold enrichment (6-mer frequency, TF over GST control); with ELF5 it was 1.2 fold enrichment (6-mer frequency, TF over GST control). The binding signal with ETV3 is 1.21 fold enrichment (6-mer frequency, TF over GST control); with ETV6, 1.29 fold enrichment (6-mer frequency, TF over GST control).
